# Test results as given in publication PMC9911399, “Two distinct binding modes provide the RNA-binding protein RbFox with extraordinary sequence specificity”.
# Residue numbers refer to the chain shown, from its start. Over roughly 16,000 sequences, “ka relative to ugcaugu” has its median near 0.0091; the highest 2% begin near 0.032. The sample holds the highest values, similar sequences and a random draw of the others, so the mix is not that of the screen.
# T1: RBFOX1 RRM (Homo sapiens, UniProt Q9NWB1 109-208)
# T1 sequence: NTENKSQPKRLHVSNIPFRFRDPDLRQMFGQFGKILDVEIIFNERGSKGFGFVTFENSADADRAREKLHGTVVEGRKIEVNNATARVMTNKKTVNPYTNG
# B1: CCUGGCU (DNA:RNA)
# RNA: GGGAGACCGGAAUUCAGAUUGUCCCCUGGCUUUAAAUCCCGUCGUAGCCACCA
# DNA 1: CAATCTGAATTCCGGTCTCCC
# DNA 2: TGGTGGCTACGACGGGATT
# B2: AGGUGAU (DNA:RNA)
# RNA: B1 RNA with C25A, C26G, U27G, G28U, C30A
# DNA 1: CAATCTGAATTCCGGTCTCCC
# DNA 2: TGGTGGCTACGACGGGATT
# B3: UUCGAUU (DNA:RNA)
# RNA: B1 RNA with C25U, C26U, U27C, G29A, C30U
# DNA 1: CAATCTGAATTCCGGTCTCCC
# DNA 2: TGGTGGCTACGACGGGATT
# B4: GUUUGCU (DNA:RNA)
# RNA: B1 RNA with C25G, C26U, G28U
# DNA 1: CAATCTGAATTCCGGTCTCCC
# DNA 2: TGGTGGCTACGACGGGATT
# B5: AACGCCU (DNA:RNA)
# RNA: B1 RNA with C25A, C26A, U27C, G29C
# DNA 1: CAATCTGAATTCCGGTCTCCC
# DNA 2: TGGTGGCTACGACGGGATT
# B6: GUAGAGU (DNA:RNA)
# RNA: B1 RNA with C25G, C26U, U27A, G29A, C30G
# DNA 1: CAATCTGAATTCCGGTCTCCC
# DNA 2: TGGTGGCTACGACGGGATT
# B7: CUGACUG (DNA:RNA)
# RNA: B1 RNA with C26U, U27G, G28A, G29C, C30U, U31G
# DNA 1: CAATCTGAATTCCGGTCTCCC
# DNA 2: TGGTGGCTACGACGGGATT
# B8: UCCUGAC (DNA:RNA)
# RNA: B1 RNA with C25U, U27C, G28U, C30A, U31C
# DNA 1: CAATCTGAATTCCGGTCTCCC
# DNA 2: TGGTGGCTACGACGGGATT
# B9: UGACUUG (DNA:RNA)
# RNA: GGGAGACCGGAAUUCAGAUUGUCCUGACUUGUUAAAUCCCGUCGUAGCCACCA
# DNA 1: CAATCTGAATTCCGGTCTCCC
# DNA 2: TGGTGGCTACGACGGGATT
# B10: UGCUGAC (DNA:RNA)
# RNA: B9 RNA with A27C, C28U, U29G, U30A, G31C
# DNA 1: CAATCTGAATTCCGGTCTCCC
# DNA 2: TGGTGGCTACGACGGGATT
# B11: GCCAGAC (DNA:RNA)
# RNA: B1 RNA with C25G, U27C, G28A, C30A, U31C
# DNA 1: CAATCTGAATTCCGGTCTCCC
# DNA 2: TGGTGGCTACGACGGGATT
# B12: GCCUGAA (DNA:RNA)
# RNA: B1 RNA with C25G, U27C, G28U, C30A, U31A
# DNA 1: CAATCTGAATTCCGGTCTCCC
# DNA 2: TGGTGGCTACGACGGGATT
# B13: UGACUGU (DNA:RNA)
# RNA: B9 RNA with U30G, G31U
# DNA 1: CAATCTGAATTCCGGTCTCCC
# DNA 2: TGGTGGCTACGACGGGATT
# B14: UGACUGG (DNA:RNA)
# RNA: B9 RNA with U30G
# DNA 1: CAATCTGAATTCCGGTCTCCC
# DNA 2: TGGTGGCTACGACGGGATT
# B15: UGACUGC (DNA:RNA)
# RNA: B9 RNA with U30G, G31C
# DNA 1: CAATCTGAATTCCGGTCTCCC
# DNA 2: TGGTGGCTACGACGGGATT
# B16: GCCUGAC (DNA:RNA)
# RNA: B1 RNA with C25G, U27C, G28U, C30A, U31C
# DNA 1: CAATCTGAATTCCGGTCTCCC
# DNA 2: TGGTGGCTACGACGGGATT
# B17: UGACUGA (DNA:RNA)
# RNA: B9 RNA with U30G, G31A
# DNA 1: CAATCTGAATTCCGGTCTCCC
# DNA 2: TGGTGGCTACGACGGGATT
# B18: UGACCGU (DNA:RNA)
# RNA: B9 RNA with U29C, U30G, G31U
# DNA 1: CAATCTGAATTCCGGTCTCCC
# DNA 2: TGGTGGCTACGACGGGATT
# B19: CGAGAAA (DNA:RNA)
# RNA: B1 RNA with C26G, U27A, G29A, C30A, U31A
# DNA 1: CAATCTGAATTCCGGTCTCCC
# DNA 2: TGGTGGCTACGACGGGATT
# B20: GAUAUCG (DNA:RNA)
# RNA: B1 RNA with C25G, C26A, G28A, G29U, U31G
# DNA 1: CAATCTGAATTCCGGTCTCCC
# DNA 2: TGGTGGCTACGACGGGATT
# B21: GGCGCCU (DNA:RNA)
# RNA: B1 RNA with C25G, C26G, U27C, G29C
# DNA 1: CAATCTGAATTCCGGTCTCCC
# DNA 2: TGGTGGCTACGACGGGATT
# B22: UGCCCAG (DNA:RNA)
# RNA: B9 RNA with A27C, U29C, U30A
# DNA 1: CAATCTGAATTCCGGTCTCCC
# DNA 2: TGGTGGCTACGACGGGATT
# B23: UGCGAGG (DNA:RNA)
# RNA: B9 RNA with A27C, C28G, U29A, U30G
# DNA 1: CAATCTGAATTCCGGTCTCCC
# DNA 2: TGGTGGCTACGACGGGATT
# B24: GUAGCGU (DNA:RNA)
# RNA: B1 RNA with C25G, C26U, U27A, G29C, C30G
# DNA 1: CAATCTGAATTCCGGTCTCCC
# DNA 2: TGGTGGCTACGACGGGATT
# B25: UUUAAGG (DNA:RNA)
# RNA: B9 RNA with G26U, A27U, C28A, U29A, U30G
# DNA 1: CAATCTGAATTCCGGTCTCCC
# DNA 2: TGGTGGCTACGACGGGATT
# B26: GUCUUAG (DNA:RNA)
# RNA: B9 RNA with U25G, G26U, A27C, C28U, U30A
# DNA 1: CAATCTGAATTCCGGTCTCCC
# DNA 2: TGGTGGCTACGACGGGATT
# B27: AGAUGCA (DNA:RNA)
# RNA: B1 RNA with C25A, C26G, U27A, G28U, U31A
# DNA 1: CAATCTGAATTCCGGTCTCCC
# DNA 2: TGGTGGCTACGACGGGATT
# B28: UGAUUCA (DNA:RNA)
# RNA: B9 RNA with C28U, U30C, G31A
# DNA 1: CAATCTGAATTCCGGTCTCCC
# DNA 2: TGGTGGCTACGACGGGATT
# B29: UGAUGCA (DNA:RNA)
# RNA: B9 RNA with C28U, U29G, U30C, G31A
# DNA 1: CAATCTGAATTCCGGTCTCCC
# DNA 2: TGGTGGCTACGACGGGATT
# B30: UGCAUAA (DNA:RNA)
# RNA: B9 RNA with A27C, C28A, U30A, G31A
# DNA 1: CAATCTGAATTCCGGTCTCCC
# DNA 2: TGGTGGCTACGACGGGATT
# B31: UGCAGAA (DNA:RNA)
# RNA: B9 RNA with A27C, C28A, U29G, U30A, G31A
# DNA 1: CAATCTGAATTCCGGTCTCCC
# DNA 2: TGGTGGCTACGACGGGATT
# B32: UUCAUGC (DNA:RNA)
# RNA: B9 RNA with G26U, A27C, C28A, U30G, G31C
# DNA 1: CAATCTGAATTCCGGTCTCCC
# DNA 2: TGGTGGCTACGACGGGATT
# B33: UGCAUGC (DNA:RNA)
# RNA: B9 RNA with A27C, C28A, U30G, G31C
# DNA 1: CAATCTGAATTCCGGTCTCCC
# DNA 2: TGGTGGCTACGACGGGATT
# B34: UUCAUGG (DNA:RNA)
# RNA: B9 RNA with G26U, A27C, C28A, U30G
# DNA 1: CAATCTGAATTCCGGTCTCCC
# DNA 2: TGGTGGCTACGACGGGATT
# B35: UGCAUGG (DNA:RNA)
# RNA: B9 RNA with A27C, C28A, U30G
# DNA 1: CAATCTGAATTCCGGTCTCCC
# DNA 2: TGGTGGCTACGACGGGATT
# B36: UGCAUGA (DNA:RNA)
# RNA: B9 RNA with A27C, C28A, U30G, G31A
# DNA 1: CAATCTGAATTCCGGTCTCCC
# DNA 2: TGGTGGCTACGACGGGATT
# B37: GUCCUGC (DNA:RNA)
# RNA: B9 RNA with U25G, G26U, A27C, U30G, G31C
# DNA 1: CAATCTGAATTCCGGTCTCCC
# DNA 2: TGGTGGCTACGACGGGATT
# B38: UGCGUGG (DNA:RNA)
# RNA: B9 RNA with A27C, C28G, U30G
# DNA 1: CAATCTGAATTCCGGTCTCCC
# DNA 2: TGGTGGCTACGACGGGATT
# Target: T1, RBFOX1 RRM
# Test: EMSA; HiTS-Eq, 1 nM pool, 10 min; buffer printed only for the single-RNA assays: 10 mM Tris pH 7.5, 150 mM NaCl, 3.4 mM EDTA, 0.001% NP-40, 30 C
# Details: tags: His6 N-terminal (pET28a); label: 5' 32P
# Summary of the method: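 These values rest on relative association constants, computed from read-count changes of each RNA species versus the control reaction and normalised to the cognate motif. Reads came from free RNA recovered by 8% native PAGE after purified RbFox RRM (wild type or mutant) at increasing concentrations was equilibrated for 10 min in 50 µL with 1 nM of a 5′-radiolabelled pool with 7 randomized nucleotides and DNA-annealed flanks.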
row,Binder,binding signal
1,B1,0.0127 KA relative to UGCAUGU
2,B2,0.0113 KA relative to UGCAUGU
3,B3,0.00889 KA relative to UGCAUGU
4,B4,0.0286 KA relative to UGCAUGU
5,B5,0.00525 KA relative to UGCAUGU
6,B6,0.0112 KA relative to UGCAUGU
7,B7,0.0302 KA relative to UGCAUGU
8,B8,0.0129 KA relative to UGCAUGU
9,B9,0.0454 KA relative to UGCAUGU
10,B10,0.0249 KA relative to UGCAUGU
11,B11,0.0114 KA relative to UGCAUGU
12,B12,0.0276 KA relative to UGCAUGU
13,B13,0.032 KA relative to UGCAUGU
14,B14,0.0284 KA relative to UGCAUGU
15,B15,0.039 KA relative to UGCAUGU
16,B16,0.0331 KA relative to UGCAUGU
17,B17,0.0256 KA relative to UGCAUGU
18,B18,0.0185 KA relative to UGCAUGU
19,B19,0.00724 KA relative to UGCAUGU

row,Binder,binding signal
1,B20,0.0155 KA relative to UGCAUGU
2,B21,0.00816 KA relative to UGCAUGU
3,B22,0.0164 KA relative to UGCAUGU
4,B23,0.0231 KA relative to UGCAUGU
5,B24,0.0174 KA relative to UGCAUGU
6,B25,0.0043 KA relative to UGCAUGU
7,B26,0.0121 KA relative to UGCAUGU
8,B27,0.0164 KA relative to UGCAUGU
9,B28,0.0154 KA relative to UGCAUGU
10,B29,0.0332 KA relative to UGCAUGU
11,B30,0.00891 KA relative to UGCAUGU
12,B31,0.0113 KA relative to UGCAUGU
13,B32,0.0106 KA relative to UGCAUGU
14,B33,1.02 KA relative to UGCAUGU
15,B34,0.00704 KA relative to UGCAUGU
16,B35,0.965 KA relative to UGCAUGU
17,B36,0.913 KA relative to UGCAUGU
18,B37,0.0203 KA relative to UGCAUGU
19,B38,0.0211 KA relative to UGCAUGU
